This is an account of results in PubChem BioAssay.

The target in one assay is Albumin (Bos taurus) (UniProt P02769). As to the kind of experiment: bovine serum albumin binders on microarray, profiling panel, artefact control for SMM control protein annotation, biochemical, small-molecule microarray, Alexa647 label, 635/667 nm fluorescence (AID 1118).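 Further: score merges 667 nm emission intensity and signal-to-noise per printed compound spot.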 Conditions: BSA-A647 binding, fluorescence 635 nm, higher = more signal.
Chain of Albumin (Bos taurus) (P02769 whole entry, looked up): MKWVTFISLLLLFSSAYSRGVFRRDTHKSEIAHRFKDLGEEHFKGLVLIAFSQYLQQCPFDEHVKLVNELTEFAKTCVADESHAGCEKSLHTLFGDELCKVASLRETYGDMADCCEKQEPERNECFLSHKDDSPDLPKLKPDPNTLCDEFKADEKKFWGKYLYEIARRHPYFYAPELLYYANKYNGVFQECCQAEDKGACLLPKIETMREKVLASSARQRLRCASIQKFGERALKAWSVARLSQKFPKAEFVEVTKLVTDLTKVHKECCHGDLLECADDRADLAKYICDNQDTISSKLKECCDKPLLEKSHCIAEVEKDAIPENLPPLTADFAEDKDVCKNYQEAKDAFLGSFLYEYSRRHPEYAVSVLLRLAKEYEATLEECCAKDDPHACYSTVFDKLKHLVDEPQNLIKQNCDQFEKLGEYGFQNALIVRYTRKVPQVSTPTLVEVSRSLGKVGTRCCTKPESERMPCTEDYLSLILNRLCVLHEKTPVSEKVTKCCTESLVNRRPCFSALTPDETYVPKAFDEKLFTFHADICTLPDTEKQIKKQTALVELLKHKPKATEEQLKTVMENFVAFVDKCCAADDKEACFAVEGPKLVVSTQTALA
The nature of assay [1]: small-molecule microarray binders of probe aXIP, primary screen, biochemical, NeuroSMM set, 635/667 nm fluorescence (AID 1119).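 Further: probe is the protein aXip251-270 applied at 1 µg/mL to compound-printed slides; binding of probe to printed compounds measured as 667 nm fluorescence plus signal to noise.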 Conditions: higher = more signal, called active from +8 up or from −8 down.
Assay [2] in a line: small-molecule binders of probe aNOTCH3, primary screen, biochemical, small-molecule microarray, 635/667 nm fluorescence (AID 1120).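 Further: probe is a biotin-tagged antibody raised against NOTCH3 rather than NOTCH3 protein; score merges spot fluorescence near 667 nm with spot signal to noise.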 Conditions: higher = more signal.
The nature of assay [3]: small-molecule binders of probe aNOTCH2, primary screen, biochemical, small-molecule microarray, 635/667 nm fluorescence (AID 1121).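 Further: score merges feature fluorescence read at 667 nm with its signal to noise.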 Particulars: higher = more signal.
The target in assay [4] is Carbonic anhydrase 2 (Homo sapiens) (UniProt P00918). As to the kind of experiment: CAII small-molecule binders, profiling panel, biochemical, small-molecule microarray, Alexa647-labelled CAII (AID 1122). Conditions: CAII-A647 binding fluorescence, higher = more signal.
Assay [5] in a line: COS7 lysate on small-molecule microarray, probe aHis, 635 nm (AID 1123).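 Further: z-score combines 667nm fluorescence intensity with signal-to-noise per printed compound spot.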 Conditions: COS7 cell lysate, fluorescence, higher = more signal.
Assay [6] is described as follows: compound binding in COS7 lysate, probe aLAP1, primary screen, cell lysate, small-molecule microarray (AID 1124).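 Further: lysate comes from COS7 cells expressing LAP1 and is applied at 0.3 µg/mL; score merges spot fluorescence near 667 nm with signal-to-noise over triplicate slides.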 Particulars: probe aLAP1, fluorescence, higher = more signal.
The subject of a further assay is Sam68 (KHDRBS1). As to the kind of experiment: Sam68 small-molecule binders, primary screen, biochemical, small-molecule microarray, 635 nm fluorescence (AID 1125).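 Further: score merges 667 nm channel intensity with signal to noise over triplicate slides.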 Conditions: small-molecule microarray binding, higher = more signal.
Assay [7] deals with Chordin-like protein 2 (CHRDL2). The assay is described as follows: CHRDL2 small-molecule binders, primary screen, biochemical, small-molecule microarray, 635 nm fluorescence (AID 1126).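 Further: printed compound slides probed with Chrdl2 protein at 4 µg/mL for 1 h at 4 C; score merges 667 nm emission intensity with signal to noise over three replicate slides.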 Conditions: small-molecule microarray binding, fluorescence 635 nm; higher = more signal.
In assay [8] the target is Concanavalin-A (Canavalia ensiformis) (UniProt P02866). As to the kind of experiment: ConA small-molecule binders, primary screen, artefact control for SMM control protein annotation, biochemical, small-molecule microarray, Alexa647 label, 635 nm (AID 1127).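 Further: z combines 667 nm emission intensity with signal-to-noise across three replicate slides.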 Particulars: ConA-A647 binding fluorescence, higher = more signal.
Chain of Concanavalin-A (Canavalia ensiformis) (P02866 whole entry, looked up): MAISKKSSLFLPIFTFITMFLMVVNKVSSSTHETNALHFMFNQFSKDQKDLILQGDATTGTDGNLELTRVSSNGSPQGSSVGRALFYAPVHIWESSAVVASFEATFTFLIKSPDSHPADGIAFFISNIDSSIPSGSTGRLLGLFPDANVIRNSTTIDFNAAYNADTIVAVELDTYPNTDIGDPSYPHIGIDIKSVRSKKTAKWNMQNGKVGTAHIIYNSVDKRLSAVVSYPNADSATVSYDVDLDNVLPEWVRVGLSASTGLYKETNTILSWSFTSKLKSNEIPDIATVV
Assay [9] is described as follows: anti-His antibody binders, primary screen, artefact control for SMM control protein annotation, biochemical, small-molecule microarray, 635 nm fluorescence (AID 1128).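 Further: score merges feature fluorescence with signal-to-noise for each printed compound spot.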 Conditions: anti-His Alexa647 antibody binding, higher = more signal.
Assay [10] concerns Human papillomavirus type 1a E7 protein (residues 1-88). As to the kind of experiment: HPV1a E7 small-molecule binders, primary screen, biochemical, small-molecule microarray, residues 1-88, 635 nm (AID 1129). Particulars: small-molecule microarray binding, fluorescence 635 nm; higher = more signal.
Assay [11] concerns the target Focal adhesion kinase 1 (Homo sapiens) (UniProt Q05397). The assay is described as follows: small-molecule microarray binders of FAK, primary screen, biochemical, 635/667 nm fluorescence, BSA, DTT (AID 1130).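 Further: composite of spot emission at 667 nm and signal to noise over triplicate slides.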 Conditions: PTK2 binding, 635 nm fluorescence, higher = more signal.
For assay [12], the system named is Fibrinogen (Alexa647-labelled). The assay is described as follows: fibrinogen binders on compound microarrays, profiling panel, artefact control for SMM control-protein annotation, biochemical, small-molecule microarray, 635/667 nm fluorescence (AID 1131).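 Further: z-score merges 667 nm fluorescence with per-spot signal-to-noise over triplicate slides.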 Conditions: fibrinogen-A647 binding fluorescence, higher = more signal.
Assay [13] addresses Follistatin (Homo sapiens) (UniProt P19883). The assay is described as follows: follistatin binders on small-molecule microarrays, primary screen, biochemical, small-molecule microarray, 635/667 nm fluorescence (AID 1132). Particulars: FST binding, 635 nm fluorescence, higher = more signal.
The target in assay [14] is Fibroblast growth factor 2 (Homo sapiens) (UniProt P09038). The assay is described as follows: FGF2 binders on small-molecule microarrays, primary screen, biochemical, small-molecule microarray, 635/667 nm fluorescence (AID 1133). Conditions: small-molecule microarray binding, FGF2, fluorescence 635/667; higher = more signal.
Chain of Fibroblast growth factor 2 (Homo sapiens) (P09038 whole entry, looked up): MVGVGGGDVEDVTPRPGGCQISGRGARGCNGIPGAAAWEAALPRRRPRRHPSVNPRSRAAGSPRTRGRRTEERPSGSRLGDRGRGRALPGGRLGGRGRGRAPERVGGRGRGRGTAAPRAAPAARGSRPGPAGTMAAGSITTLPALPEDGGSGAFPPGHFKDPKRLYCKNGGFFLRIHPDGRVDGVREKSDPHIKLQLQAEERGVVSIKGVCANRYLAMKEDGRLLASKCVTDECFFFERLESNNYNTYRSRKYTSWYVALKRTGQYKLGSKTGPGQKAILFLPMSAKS
Assay [15] is described as follows: mitochondrial membrane potential change in A549 cells, profiling panel, cell-based, JC-1 fluorescence, basal, 24 h, 100 nL (AID 1138).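 Further: A549 lung adenocarcinoma cells under basal conditions with no added stimulus; test concentration not given here.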 Conditions: higher = more signal.
The next assay deals with Lefty1. As to the kind of experiment: Lefty1 binders on small-molecule microarrays, primary screen, biochemical, small-molecule microarray, 635/667 nm fluorescence (AID 1139). Conditions: small-molecule microarray binding, fluorescence 635/667; higher = more signal.
Assay [16] deals with wheat germ agglutinin (Triticum aestivum), Alexa647-labelled. The assay is described as follows: wheat germ agglutinin binders on compound microarrays, profiling panel, artefact control for SMM control-protein annotation, biochemical, small-molecule microarray, 635/667 nm fluorescence (AID 1140).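 Further: score merges 667 nm feature emission with signal to noise over triplicate slides.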 Conditions: WGA-A647 binding, 635 nm fluorescence, higher = more signal.
Assay [17] concerns the target Luciferin 4-monooxygenase (Photinus pyralis) (UniProt P08659). As to the kind of experiment: firefly luciferase enzyme inhibitors, primary screen, biochemical, luminescence, purified enzyme, 2006 set (AID 1141).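 Further: cell-free assay with purified firefly luciferase at 100 ng per well in PBS; test concentration not given here.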 Particulars: SteadyGlo luminescence, 30 min, higher = more signal, called active from +8 up or from −8 down.

SMILES strings stand for the structures. The source made the active and inactive calls.

Chain of Luciferin 4-monooxygenase (Photinus pyralis) (P08659 whole entry, looked up): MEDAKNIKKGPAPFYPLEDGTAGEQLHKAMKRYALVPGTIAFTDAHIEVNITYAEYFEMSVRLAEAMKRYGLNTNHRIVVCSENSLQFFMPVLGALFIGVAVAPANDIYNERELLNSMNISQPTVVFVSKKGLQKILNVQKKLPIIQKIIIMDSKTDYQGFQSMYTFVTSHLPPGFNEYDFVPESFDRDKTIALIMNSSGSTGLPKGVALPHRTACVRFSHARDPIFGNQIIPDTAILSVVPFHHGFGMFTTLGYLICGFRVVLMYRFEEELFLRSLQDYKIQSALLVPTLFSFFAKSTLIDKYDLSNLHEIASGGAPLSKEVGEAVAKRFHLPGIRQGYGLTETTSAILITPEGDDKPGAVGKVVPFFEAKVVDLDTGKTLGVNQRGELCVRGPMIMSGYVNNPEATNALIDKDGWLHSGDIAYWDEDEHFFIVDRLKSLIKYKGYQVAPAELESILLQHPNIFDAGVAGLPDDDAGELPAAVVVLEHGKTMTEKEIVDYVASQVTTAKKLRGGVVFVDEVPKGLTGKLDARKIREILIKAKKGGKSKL
Chain of Follistatin (Homo sapiens) (P19883 whole entry, looked up): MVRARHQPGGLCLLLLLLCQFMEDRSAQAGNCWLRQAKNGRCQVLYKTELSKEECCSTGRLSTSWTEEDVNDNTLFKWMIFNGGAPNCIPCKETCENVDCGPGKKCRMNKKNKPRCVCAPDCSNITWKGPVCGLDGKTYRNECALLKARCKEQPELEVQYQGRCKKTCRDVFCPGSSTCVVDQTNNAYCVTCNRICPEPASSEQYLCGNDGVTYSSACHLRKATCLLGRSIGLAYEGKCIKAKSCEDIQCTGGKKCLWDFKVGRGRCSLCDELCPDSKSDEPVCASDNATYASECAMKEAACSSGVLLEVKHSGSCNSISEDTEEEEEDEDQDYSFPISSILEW
Chain of Focal adhesion kinase 1 (Homo sapiens) (Q05397 whole entry, looked up): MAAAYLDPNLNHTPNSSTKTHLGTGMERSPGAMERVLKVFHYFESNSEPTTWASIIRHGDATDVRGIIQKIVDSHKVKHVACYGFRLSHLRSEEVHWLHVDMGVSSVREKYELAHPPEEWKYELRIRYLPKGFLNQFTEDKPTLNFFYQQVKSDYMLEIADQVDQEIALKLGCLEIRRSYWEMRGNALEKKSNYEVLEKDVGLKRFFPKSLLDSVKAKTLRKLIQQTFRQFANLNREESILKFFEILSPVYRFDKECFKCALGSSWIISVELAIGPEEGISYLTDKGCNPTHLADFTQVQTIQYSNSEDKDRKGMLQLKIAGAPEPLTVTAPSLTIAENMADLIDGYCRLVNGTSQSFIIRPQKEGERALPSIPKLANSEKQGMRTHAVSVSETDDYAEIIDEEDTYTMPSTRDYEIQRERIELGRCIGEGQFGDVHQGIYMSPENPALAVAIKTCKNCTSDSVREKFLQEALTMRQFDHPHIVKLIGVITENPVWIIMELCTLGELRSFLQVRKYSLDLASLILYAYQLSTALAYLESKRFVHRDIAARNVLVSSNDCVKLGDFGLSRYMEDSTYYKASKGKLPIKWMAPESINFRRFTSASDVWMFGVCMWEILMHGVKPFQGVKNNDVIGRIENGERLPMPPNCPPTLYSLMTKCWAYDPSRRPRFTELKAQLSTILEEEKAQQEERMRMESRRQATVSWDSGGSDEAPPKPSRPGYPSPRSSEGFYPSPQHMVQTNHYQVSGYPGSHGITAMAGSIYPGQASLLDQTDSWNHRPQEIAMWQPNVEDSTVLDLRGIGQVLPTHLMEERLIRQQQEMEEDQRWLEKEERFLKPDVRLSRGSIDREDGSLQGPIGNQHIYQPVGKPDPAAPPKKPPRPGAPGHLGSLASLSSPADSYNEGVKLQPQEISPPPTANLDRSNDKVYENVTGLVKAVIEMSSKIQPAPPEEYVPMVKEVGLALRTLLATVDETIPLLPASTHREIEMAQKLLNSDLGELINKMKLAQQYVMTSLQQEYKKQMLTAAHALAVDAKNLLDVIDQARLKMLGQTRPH

Turning to `O=C(NN=C1C[C@@H](O)[C@@H](O)[C@@H]2[C@@H]3C(=O)N(Cc4ccc5c(c4)OCO5)C(=O)[C@@H]3CC[C@@H]12)OCc1ccccc1`, the composite z-score was 0.544 with Albumin (Bos taurus); -0.0377 in [2]; -0.0817 in [3]; -0.141 in assay [4]; -0.357 in assay [5]; 0.0507 in assay [6]. The composite z-score was -0.449 in the assay on Sam68 (KHDRBS1); -0.0473 in assay [7]; -0.0653 in [8]; 0.921 in assay [9]; 0.0191 in [10]; 0.28 in assay [11]. Further, the composite z-score in assay [12] is 0.057; in [13] it was -0.137; in [14], -0.0806; with Lefty1, -0.257; in [16], 0.227. Besides, the composite Z-score in assay [1] was 0.536 (inactive). For the same compound, the z-score is -0.734 in assay [15] and 1.02 (inactive) in [17].

In the case of `CCN1C(=O)[C@H]2[C@H]3[C@H](O)[C@H](O)CC(=NOCC[C@@H]4C=C[C@H](OC(C)=O)[C@@H](COC(C)=O)O4)[C@@H]3CC[C@H]2C1=O`, the composite z-score with Albumin (Bos taurus) is 0.541; in assay [2], -0.149; in [3] it was -0.12; in assay [4], 0.385; in [5], 0.305; in assay [6], 0.256. Also, the composite z-score with Sam68 (KHDRBS1) is 0.214; in assay [7] it was 0.63; in [8], 0.544; in assay [9], 0.535; in assay [10] it was 0.311; in assay [11] it was 0.39. Also, the composite z-score came to 0.936 in assay [12]; 0.472 in [13]; 0.419 in assay [14]; 0.298 in the assay on Lefty1; 0.97 in [16]. Further, in assay [1], the composite Z-score was 0.501 (inactive). Moreover, the z-score in assay [15] was -0.812; in assay [17], 0.838 (inactive).

For `CCOC(=O)[C@H](CC(C)C)NC(=O)CCC1CC(OC(=O)NCCc2ccc(F)cc2)CC2(CCCC(COC(=O)NCCOC)O2)O1` (stereo not given in full), the composite z-score with Albumin (Bos taurus) was 0.502; in assay [2], -0.0573; in assay [3] it was -0.171; in [4] it was 0.0663; in assay [5], 0.5; in assay [6], 0.417. The composite z-score in the assay on Sam68 (KHDRBS1) came out at 1.29; in assay [7], 0.515; in assay [8] it was 0.646; in assay [9], 0.917; in assay [10], 1.04; in [11], 0.318. The composite z-score in [12] is 0.416; in assay [13], 0.839; in assay [14] it was 1.18; with Lefty1, 0.955; in [16], 0.829. In assay [1], the composite Z-score was 0.795 (inactive). Moreover, the z-score in assay [15] was -0.382; in [17], 0.958 (inactive).

Turning to `CC(=O)OC[C@H]1O[C@H](CC=NO[C@@H](C)c2cc(-c3c(C)cc(C)cc3C)no2)C=C[C@@H]1OC(C)=O`, the composite z-score was 0.211 with Albumin (Bos taurus); -0.0984 in [2]; -0.0532 in assay [3]; -0.273 in assay [4]; -0.447 in assay [5]; 0.234 in [6]. The composite z-score in the assay with Sam68 (KHDRBS1) is -0.177; in assay [7], 0.236; in [8] it was 0.105; in [9], 1.81; in assay [10], -0.375; in assay [11], -0.206. Also, the composite z-score is 0.318 in assay [12]; 0.0047 in assay [13]; 0.323 in assay [14]; -0.0273 in the assay on Lefty1; 0.229 in [16]. Besides, the composite Z-score in assay [1] is 0.209 (inactive). Also, the z-score is -0.921 in assay [15] and 0.644 (inactive) in assay [17].

For the compound `CON=C(C)CCN1CCc2nc(-c3ccccc3)c(-c3ccccc3)cc2C1`, the composite z-score with Albumin (Bos taurus) is 0.633; in assay [2], -0.132; in [3], -0.0829; in [4], -0.153; in assay [5] it was -0.556; in assay [6], 0.0881. Moreover, the composite z-score in the assay with Sam68 (KHDRBS1) is -0.303; in assay [7] it was 0.258; in assay [8], 1.13; in assay [9], -0.634; in [10], -0.545; in assay [11], -0.414. In addition, the composite z-score in [12] is 0.838; in assay [13] it was 0.944; in assay [14] it was 0.344; in the assay on Lefty1 it was 0.686; in [16], 0.801. For the same compound, the composite Z-score in [1] was 0.837 (inactive). Moreover, the z-score was 2.9 in assay [15] and 0.326 (inactive) in [17].

Consider `CCOC(=O)CCN1C(=O)[C@H]2[C@H]3[C@H](O)[C@H](O)CC(=NOCC=C(C)CCC=C(C)C)[C@@H]3CC[C@H]2C1=O`, for which the composite z-score with Albumin (Bos taurus) is 0.275; in assay [2] it was -0.0043; in [3], -0.154; in [4], 0.003; in [5], 0.0888; in assay [6], 0.0278. Besides, the composite z-score in the assay on Sam68 (KHDRBS1) was 0.449; in assay [7], 0.434; in assay [8], 1.01; in [9] it was -0.34; in assay [10], 0.741; in assay [11], -0.115. The composite z-score in [12] is 0.7; in [13], 0.696; in assay [14], 0.884; in the assay on Lefty1, 0.537; in assay [16], 0.132. Further, in assay [1], the composite Z-score is -0.754 (inactive). For the same compound, the z-score in [15] was 0.0237; in assay [17], 0.597 (inactive).
